{
  "source": "PubChem BioAssay AID1671188",
  "about": "(National Center for Advancing Translational Sciences (NCATS), 2021)",
  "note": "Among all 100,000 compounds or so, about 250 (0.25%) were called active. Inconclusive results (about 7%) are left out. The call rests on the fitted dose curve; in most records, active means well fitted inhibition curve with a large enough effect; inconclusive means small, poorly fitted or top-dose-only effect; inactive means flat fitted curve, though single readings scatter. The entries come from a sample that favours actives as a whole. On the % scale 0 is the no-effect control and ±100 the full control effect; potency means the concentration at half of the fitted maximal effect.",
  "data": [
    {"target": "Alanine aminotransferase 2 (Homo sapiens) (UniProt Q8TD30)", "sequence (Q8TD30 whole entry, looked up)": "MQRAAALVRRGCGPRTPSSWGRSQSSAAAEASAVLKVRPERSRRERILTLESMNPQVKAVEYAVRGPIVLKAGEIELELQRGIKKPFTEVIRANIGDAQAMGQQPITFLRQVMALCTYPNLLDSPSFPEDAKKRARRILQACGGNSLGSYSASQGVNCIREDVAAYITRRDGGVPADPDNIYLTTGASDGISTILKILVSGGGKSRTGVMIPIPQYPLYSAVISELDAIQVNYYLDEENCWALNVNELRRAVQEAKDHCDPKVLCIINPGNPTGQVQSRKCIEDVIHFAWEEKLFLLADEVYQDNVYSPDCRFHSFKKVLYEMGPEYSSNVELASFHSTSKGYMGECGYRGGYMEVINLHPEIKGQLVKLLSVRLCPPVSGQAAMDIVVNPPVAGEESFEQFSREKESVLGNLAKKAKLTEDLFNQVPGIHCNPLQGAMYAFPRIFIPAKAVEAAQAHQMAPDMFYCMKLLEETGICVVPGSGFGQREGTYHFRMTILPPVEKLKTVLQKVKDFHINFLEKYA", "test": "Primary qHTS assay for inhibitors of Glutamate pyruvate transaminase 2 (GPT2); further: nearly all actives have a fitted effect of over 60% in size", "details": "Recombinant GPT2, coupled pyruvate oxidase/HRP Amplex Red fluorescence; series mostly up to 57.7 µM; activity change, negative = inhibition: at the top concentration", "method": "Assay Provider: Zhenghe John Wang Ph.D.\nCase Western Reserve University, Cleveland OH\nGlutamate pyruvate transaminase 2 (GPT2) catalyzes the reversible transamination of glutamate and pyruvate to provide a-ketoglutarate and alanine. We have optimized an assay for GPT2 enzymatic activity that couples pyruvate formation to detection of fluorescence using an established pyruvate oxidase/horseradish peroxidase / Amplex Red system.\nScreening conditions were 250uM a-KG, 2mM L-alanine, and 10ng/uL GPT2 in […] of solution; 10uL of Amplex reaction mix (outlined below) were added so that final concentrations of Amplex reagents in 50uL were 0.2mM ThPP, 0.2U/mL PO and HRP, and 50uM Amplex.\nNOTE: The volume of GPT2 in the system depends on the activity of it. The activity is different every batch. You need to test the activity before the assay. For full plate assay with automation, plate 20uL of GPT2 buffer to pin into, then add 10uL of GPT2 dilution followed immediately by 10uL of substrate dilution. 2 Columns of the plate were devoted to GPT2 buffer ([…] PH7.5, 0.0001% Tween) + 50uM AOA (known GPT2 inhibitor) to serve as a positive control. Complete the assay as normal. Amplex-red buffer: […] PH7.5, 1 mM EDTA, 1 mM MgCl2.\n1. Combine a-KG and L-alanine at desired concentrations and incubate for at least 10 minutes at 37C. Stocks of L-alanine and a-KG are diluted in distilled water. However, the stocks were diluted in GPT2 buffer for the assay.\n2. Prepare GPT2 dilution at the desired concentration in GPT2 buffer.\n3. Plate 40uL of GPT2 dilution with 40uL of substrate dilution and let incubate for 30 minutes at room temperature.\n4. Add 20uL of Amplex reaction mix prepared as follows: 1.5uL 200U/mL Horseradish Peroxidase, 200mM Thiamine Pyrophosphate, 200U/mL Pyruvate Oxidase; 7.5uL 10mM Amplex Red; 288uL Amplex Buffer.\n5. Incubate for 30 minutes at room temperature in the dark, then image using AM_Amplex_Fluorescence on plate reader nearest the window.", "values": [
      {"smiles": "COc1ccc(C(=O)N2C[C@@H](Oc3cccnc3)C[C@H]2C(=O)N2CCOCC2)cc1", "outcome": "inactive"},
      {"smiles": "Cc1nc(C)c(C)c(N2CCCC(c3nccn3Cc3ccccc3)C2)n1", "note": "(stereo not given)", "activity change, negative = inhibition": "1.46% (inactive)"},
      {"smiles": "NC(=O)c1cccc(-c2ncc3c(n2)OCCN(CC2CC2)C3=O)c1", "outcome": "inactive [at 88.5 µM]"},
      {"smiles": "CCOC(=O)C(C)Oc1cccn2c(=O)c(-c3cc(C)n(-c4cccc(F)c4)n3)c(C)nc12", "note": "(stereo not given)", "outcome": "inactive"},
      {"smiles": "COc1ccc(C(=O)N2C[C@@H](F)[C@@H](OCc3nc4ccc(C(F)(F)F)cc4[nH]3)C2)cc1", "activity change, negative = inhibition": "-4.76% (inactive)"},
      {"smiles": "O=C(C1CC=CCC1)N1CC(c2noc(C3CCCN3CC3CC3)n2)C1", "note": "(stereo not given)", "outcome": "inactive"},
      {"smiles": "CC(=O)N[C@@H]1C=C(C(=O)N[C@H](CC(C)C)C(N)=O)C[C@@H](O)[C@@H]1O", "activity change, negative = inhibition": "-4.69% [at 88.5 µM] (inactive)"},
      {"smiles": "Cc1cc(C)cc(C(=O)NC2CCN(c3cnn(C)c(=O)c3)CC2)c1", "outcome": "inactive"},
      {"smiles": "O=C(C1COc2ccccc2O1)N1CCc2c(nc3cc(-c4ccccc4)[nH]n3c2=O)C1", "note": "(stereo not given)", "outcome": "inactive"},
      {"smiles": "CC(C)NC(=O)N1Cc2[nH]cnc2C[C@H]1c1nc(-c2ccc3c(c2)OCO3)no1", "outcome": "inactive [at 88.5 µM]"},
      {"smiles": "CCCNC(=O)N1CCCCC1c1nc(CCOc2ccc(F)cc2)no1", "note": "(stereo not given)", "activity change, negative = inhibition": "-7.85% (inactive)"},
      {"smiles": "CC[C@@H]1Cc2cc(O)ccc2C2=C1c1ccc(O)cc1C[C@H]2CC", "Potency": "11.2 µM (active)"},
      {"smiles": "O=C(C1CCC1)N1CCC(n2cnnc2C2CC2)CC1", "activity change, negative = inhibition": "-0.859% (inactive)"},
      {"smiles": "O=C(Cc1ccc(F)cc1)N1CCC(C(=O)N2CCC(c3nc4ncccc4[nH]3)CC2)C1", "note": "(stereo not given)", "activity change, negative = inhibition": "1.34% (inactive)"},
      {"smiles": "COC(=O)CNC(=O)C1CN(c2ccccc2)C(=O)N1", "note": "(stereo not given)", "outcome": "inactive [at 88.5 µM]"},
      {"smiles": "COc1cccc(CN2C(=O)OC3(CCN(C(=O)C4CCC(OC)CC4)CC3)C2(C)c2cccnc2)c1", "note": "(stereo not given)", "activity change, negative = inhibition": "-4.1% (inactive)"},
      {"smiles": "CCOC(=O)C1CCN(C(=O)c2ccc3nnc(Cc4ccc(Cl)cc4)n3c2)CC1", "activity change, negative = inhibition": "4.47% (inactive)"},
      {"smiles": "COc1cccc(-c2ccc(C(=O)N3CCC(NC(=O)c4ccccc4OC)CC3)cc2)c1", "activity change, negative = inhibition": "-18.1% (inactive)"},
      {"smiles": "CC(C)c1ccc(CNC(=O)CN2CCCc3nc(C4CC4)ncc3C2=O)cc1", "outcome": "inactive"},
      {"smiles": "C#CCNC(=O)c1cn2cc(-c3ccccc3)sc2n1", "outcome": "inactive [at 88.5 µM]"},
      {"smiles": "CN(Cc1cccnc1)C(=O)CC(c1ccccc1)c1ccc(Cl)cc1", "note": "(stereo not given)", "activity change, negative = inhibition": "-5.94% (inactive)"},
      {"smiles": "CN1c2cc(C(=O)NCc3ccccc3Br)ccc2C(=O)N2CCCCC21", "note": "(stereo not given)", "outcome": "inactive"},
      {"smiles": "CCCNC(=O)N1CCn2nnc(CCC(=O)N3CCOCC3)c2C1", "activity change, negative = inhibition": "0.613% (inactive)"},
      {"smiles": "O=C(c1ccc2c(c1)CCCO2)N1CCCn2nc(C(O)C3CCC3)cc2C1", "note": "(stereo not given)", "outcome": "inactive"},
      {"smiles": "O=C(c1ccc(C(F)(F)F)s1)N1CCCN(c2nnc3ccccn23)CC1", "activity change, negative = inhibition": "-8.08% (inactive)"},
      {"smiles": "Cc1ccc2c(C)c(C(=O)N3CCCC3c3nc(C(C)C)no3)oc2c1C", "note": "(stereo not given)", "activity change, negative = inhibition": "3.09% (inactive)"},
      {"smiles": "COCCOc1ccnc(-c2noc([C@@H]3CCCN3Cc3ccc(Cl)cc3)n2)c1", "outcome": "inactive [at 88.5 µM]"},
      {"smiles": "COc1ccc(-c2nnc(C[C@@H]3C[C@@H](C(C)C)[C@H](CN4CCC(C(N)=O)CC4)C=C3C)o2)cc1", "outcome": "inactive"},
      {"smiles": "COc1ccccc1-c1ccc2c(C(=O)NCCc3ccc(Cl)cc3)nn(C)c2n1", "outcome": "inactive"},
      {"smiles": "COc1ccc(C(=O)N2CCCC(CO)CCNC(=O)CC2)c(OC)n1", "note": "(stereo not given)", "outcome": "inactive"},
      {"smiles": "FC(F)(F)c1ccc(CN2CCn3c(nnc3-c3ccccc3)C2)cc1", "activity change, negative = inhibition": "-4.47% (inactive)"},
      {"smiles": "CCC(=O)Nc1cc(-c2ccccn2)nn1-c1ccccc1", "outcome": "inactive"},
      {"smiles": "CC(C)Cc1cc(CNc2nc(C(C)(C)C)nc3c2cnn3C)no1", "activity change, negative = inhibition": "-29.9% (inactive)"},
      {"smiles": "O=C(c1ccccc1Cl)N1CCC2(CC1)NC(=O)N(c1cccc(Cl)c1)N2", "outcome": "inactive"},
      {"smiles": "C=CCn1cc2c3c(cccc31)[C@H](CC(C)C)N[C@H](C(=O)NCC1CC1)C2", "activity change, negative = inhibition": "-3.39% [at 88.5 µM] (inactive)"},
      {"smiles": "COc1cccc(-c2ccc(CN3CCCC3C(=O)NCc3ccccc3Cl)cc2)c1", "note": "(stereo not given)", "activity change, negative = inhibition": "2.51% (inactive)"},
      {"smiles": "Cc1nc([C@H]2CCN(Cc3ccoc3)C[C@H]2NC(=O)C2CC2)n[nH]1", "outcome": "inactive"},
      {"smiles": "O=C1C[C@H]2CC[C@@H](CN1)N2C(=O)c1csc2nc(-c3ccccc3Cl)cn12", "activity change, negative = inhibition": "-4.63% (inactive)"},
      {"smiles": "CCc1cccc2c(C(CC(=O)NCC(C)C)c3cccc(OC)c3)c[nH]c12", "note": "(stereo not given)", "activity change, negative = inhibition": "2.13% (inactive)"},
      {"smiles": "O=C(NCc1ccc(Cl)nc1)c1ccn2cncc2c1", "activity change, negative = inhibition": "0.404% [at 88.5 µM] (inactive)"},
      {"smiles": "CC(C)C(=O)NC1CCCc2c1[nH]c1c(Cl)cccc21", "note": "(stereo not given)", "activity change, negative = inhibition": "-0.0645% (inactive)"},
      {"smiles": "O=C(CC1CCN(C(=O)c2ccco2)C1)N1CCOCC1", "note": "(stereo not given)", "outcome": "inactive"},
      {"smiles": "Cc1cc2ncc(C(=O)NCC3CC3)cn2n1", "activity change, negative = inhibition": "-7.15% [at 88.5 µM] (inactive)"},
      {"smiles": "CNC(=O)c1ccccc1Nc1nc(Nc2ccc3c(c2OC)CCC[C@@H](N2CCN(CCO)CC2)C3)ncc1Cl", "outcome": "inactive"},
      {"smiles": "COCCN1CC(CO)C2(CCN(Cc3cnn(C(C)C)c3)CC2)C1", "note": "(stereo not given)", "outcome": "inactive"}
    ]}
  ]
}
